Measurements: PubChem BioAssay (NCI)
Compounds without any hit were thinned out: in the full panel of roughly 83,000, 20% have a hit.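 A percent growth of 40 corresponds to 60% growth inhibition; 0 means no net growth; -100 means all cells died. Active threshold: below 10.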 The source made the active and inactive calls.

Tests used:
Test in all cases: NCI-60 one-dose screen, 48 h (100 = growth as untreated, 0 = no growth, -100 = all killed)
Conditions in all cases: 10 µM unless noted
HCT-15 colon = system: HCT-15 colon
HT29 colon = system: HT29 colon
SNB-75 CNS = system: SNB-75 CNS
SNB-19 CNS = system: SNB-19 CNS
U251 CNS = system: U251 CNS
PC-3 prostate = system: PC-3 prostate
SK-MEL-5 melanoma = system: SK-MEL-5 melanoma
UACC-62 melanoma = system: UACC-62 melanoma
LOX IMVI melanoma = system: LOX IMVI melanoma
SK-MEL-28 melanoma = system: SK-MEL-28 melanoma

Measured: growth

CC(C)=CCC/C(C)=C/CC/C(C)=C/CSC[C@H](NC(=O)CCCCCN1CCN(C)CC1)C(=O)NC1CCCCCC1
inactive: SNB-75 CNS 73.8% | SNB-19 CNS 81% | U251 CNS 33.2% | PC-3 prostate 51.9% | SK-MEL-5 melanoma 79.9% | LOX IMVI melanoma 25.3%
active: HCT-15 colon 0.0874% | HT29 colon -48.3% | UACC-62 melanoma 3.45% | SK-MEL-28 melanoma -56%

N#CC1C(=N)Cc2ccccc2-c2ccccc21 (stereo not given)
inactive: HCT-15 colon 37.9% | HT29 colon 12.4% | SNB-75 CNS 54.3% | SNB-19 CNS 64.1% | U251 CNS 37.7% | PC-3 prostate 62.1% | SK-MEL-5 melanoma 40.7% | UACC-62 melanoma 39.1% | SK-MEL-28 melanoma 58.3%

Cn1cc(-c2csc(-c3c[nH]c4ccc(F)cc34)n2)c2cccnc21
inactive: HCT-15 colon 19.2% | HT29 colon 11.3% | SNB-75 CNS 36.4% | SNB-19 CNS 54.4% | U251 CNS 37.5% | PC-3 prostate 48% | SK-MEL-5 melanoma 25.9% | UACC-62 melanoma 39.6% | SK-MEL-28 melanoma 57.4%

COc1ccc(C(=O)/C=C/c2cc(-c3cc(OC)c(OC)c(OC)c3)n[nH]2)cc1OC
active: HCT-15 colon -16.4% | HT29 colon -71% | U251 CNS -85.5% | LOX IMVI melanoma -96.3% | SK-MEL-28 melanoma -60.6%
inactive: SNB-75 CNS 33.2% | SNB-19 CNS 35.2% | PC-3 prostate 20.3% | SK-MEL-5 melanoma 12.3% | UACC-62 melanoma 34.1%

COc1ccc(-c2n/c(=C\c3c(O)[nH]c4ccc(OC)cc34)cc3c2=Nc2ccccc2-3)cc1
inactive: SNB-75 CNS 30.4% | SNB-19 CNS 38.4% | PC-3 prostate 75.8% | SK-MEL-5 melanoma 18.5% | LOX IMVI melanoma 27.4%
active: HCT-15 colon 0.939% | HT29 colon -47.4% | U251 CNS -79.3% | UACC-62 melanoma -56.4% | SK-MEL-28 melanoma -89.9%

Cc1oc(-c2ccccc2Cl)cc1C(=O)Nc1ccc(S(N)(=O)=O)cc1
inactive: HCT-15 colon 103% | HT29 colon 108% | SNB-75 CNS 89.9% | SNB-19 CNS 99.1% | U251 CNS 94.9% | PC-3 prostate 107% | SK-MEL-5 melanoma 97.3% | UACC-62 melanoma 95.8% | SK-MEL-28 melanoma 101%

C/C(=N\Nc1cc(C)c2cc(C)ccc2n1)c1ccccn1
active: HCT-15 colon -16.5% | HT29 colon -99.3% | SNB-75 CNS 5.85% | U251 CNS -100% | SK-MEL-5 melanoma -98.9% | UACC-62 melanoma -54.4% | LOX IMVI melanoma -86.4% | SK-MEL-28 melanoma -93.3%
inactive: SNB-19 CNS 20.6% | PC-3 prostate 15.2%

COc1cc(-c2nc(-c3ccccc3)c(-c3ccccc3)[nH]2)cc(OC)c1O
active: HT29 colon 0.965% | U251 CNS 5.45% | PC-3 prostate -58.6% | SK-MEL-5 melanoma -8.78% | UACC-62 melanoma -60.6% | LOX IMVI melanoma -47.7% | SK-MEL-28 melanoma -4.06%
inactive: HCT-15 colon 11.1% | SNB-75 CNS 29.7% | SNB-19 CNS 20.1%

Cc1ccc(/C=C(\C#N)c2cc3ccccc3n2C)cc1
inactive: HCT-15 colon 10.3% | HT29 colon 17.1% | SNB-75 CNS 19.4% | SNB-19 CNS 29.3% | U251 CNS 30.9% | PC-3 prostate 36.1% | SK-MEL-5 melanoma 23% | UACC-62 melanoma 20% | SK-MEL-28 melanoma 65.4%

Cc1nnc2nc(N)[nH]n2c1=O
inactive: HCT-15 colon 99.4% | HT29 colon 104% | SNB-75 CNS 93.7% | SNB-19 CNS 117% | U251 CNS 99% | PC-3 prostate 98% | SK-MEL-5 melanoma 106% | UACC-62 melanoma 115% | LOX IMVI melanoma 94.7% | SK-MEL-28 melanoma 109%

Cc1[c-]onc1C.Cc1[c-]onc1C.[Ag].[Ag].[NH-]S(=O)(=O)c1ccc(N=Nc2cc(N=Nc3ccc(S([NH-])(=O)=O)cc3)c3c(NC(=O)C(Cl)Cl)cccc3c2OC(=O)C(Cl)Cl)cc1
inactive: HCT-15 colon 84.1% | HT29 colon 78.3% | SNB-75 CNS 44.8% | SNB-19 CNS 86.6% | U251 CNS 82.7% | PC-3 prostate 47.1% | SK-MEL-5 melanoma 24.2% | UACC-62 melanoma 85.9% | LOX IMVI melanoma 81.4% | SK-MEL-28 melanoma 86.4%

CN1CCN(c2nc(-c3cccc4ccccc34)nc3sc4c(c23)CCCCCC4)CC1
inactive: HCT-15 colon 91.8% | HT29 colon 71.2% | SNB-75 CNS 49.1% | SNB-19 CNS 91.5% | U251 CNS 66.4% | PC-3 prostate 56.7% | SK-MEL-5 melanoma 85.3% | UACC-62 melanoma 87.6% | LOX IMVI melanoma 95.1% | SK-MEL-28 melanoma 98.1%

COc1cc2[nH]c(C(=O)c3cc(OC)c(OC)c(OC)c3)c(N)c2cc1C#CC1CC1
inactive: HCT-15 colon 23.1% | SNB-19 CNS 45.1% | U251 CNS 45% | PC-3 prostate 16.7% | SK-MEL-5 melanoma 18.4% | UACC-62 melanoma 34.4% | LOX IMVI melanoma 36.1% | SK-MEL-28 melanoma 35.2%
active: HT29 colon 5.53% | SNB-75 CNS -4.88%

CC(C)(C)CC(C)(C)c1ccc(OCCOCC[N+](C)(C)CC(=O)[O-])cc1
inactive: HCT-15 colon 105% | HT29 colon 103% | SNB-75 CNS 99.2% | SNB-19 CNS 111% | U251 CNS 98.4% | PC-3 prostate 104% | SK-MEL-5 melanoma 106% | UACC-62 melanoma 104% | LOX IMVI melanoma 107% | SK-MEL-28 melanoma 114%

C/C(=N\Nc1cc(C)c2ccccc2n1)c1ccccn1
active: HT29 colon -90.8% | U251 CNS -86.5% | SK-MEL-5 melanoma -72.1% | UACC-62 melanoma -52% | LOX IMVI melanoma -78.5% | SK-MEL-28 melanoma -93.7%
inactive: HCT-15 colon 21% | SNB-75 CNS 31.5% | SNB-19 CNS 19.9% | PC-3 prostate 15.9%

Clc1ccccc1-c1nc(Nc2nc3ccccc3s2)nc(C(Cl)(Cl)Cl)n1
inactive: HCT-15 colon 19.2% | HT29 colon 13.1% | SNB-75 CNS 58.2% | SNB-19 CNS 43.5% | U251 CNS 20.5% | PC-3 prostate 40.8% | SK-MEL-5 melanoma 90.7% | UACC-62 melanoma 48.1% | SK-MEL-28 melanoma 51.3%

Nc1nc(N)c2nc3c(nc2n1)CCCCCCCCCC3
inactive: HCT-15 colon 33.6% | HT29 colon 35.6% | SNB-75 CNS 79.2% | SNB-19 CNS 50.8% | U251 CNS 34.9% | PC-3 prostate 39.2% | SK-MEL-5 melanoma 35% | UACC-62 melanoma 43.9% | LOX IMVI melanoma 30.8% | SK-MEL-28 melanoma 90.4%

Cc1ccc(S(=O)(=O)Nc2ccc(-c3cc(-c4cccc(F)c4)c(C#N)c(N)n3)cc2)cc1
active: HCT-15 colon -23.3% | HT29 colon -7.07% | SNB-75 CNS -11.7% | UACC-62 melanoma -6.88% | SK-MEL-28 melanoma -33.3%
inactive: SNB-19 CNS 51.4% | U251 CNS 22.6% | PC-3 prostate 18.6% | SK-MEL-5 melanoma 28.4%

OCCNc1nc(Nc2ccc(Cl)c(Cl)c2)nc2ccccc12
active: HT29 colon 9.9%
inactive: HCT-15 colon 26.2% | SNB-75 CNS 61.1% | SNB-19 CNS 55.5% | U251 CNS 34.2% | PC-3 prostate 18.8% | SK-MEL-5 melanoma 34% | UACC-62 melanoma 57.1% | LOX IMVI melanoma 34.1% | SK-MEL-28 melanoma 73.6%

COc1cc2nc(Cl)nc(Nc3cccc(C(=O)/C=C/c4ccc(Br)cc4)c3)c2cc1OC
inactive: HCT-15 colon 43.6% | HT29 colon 68.4% | SNB-75 CNS 76.6% | SNB-19 CNS 86.1% | U251 CNS 80% | PC-3 prostate 65.5% | SK-MEL-5 melanoma 91.6% | UACC-62 melanoma 81.5% | SK-MEL-28 melanoma 92.7%

COC1=C(Br)C(=O)C(OC)=C(Br)C1=O
inactive: HCT-15 colon 96.1% | HT29 colon 106% | SNB-75 CNS 103% | SNB-19 CNS 95.8% | U251 CNS 104% | PC-3 prostate 107% | SK-MEL-5 melanoma 99.4% | UACC-62 melanoma 91.2% | SK-MEL-28 melanoma 117%

NC(N)=N/N=C/c1ccc(-c2ccc(-c3ccc(Cl)cn3)s2)cc1
inactive: HT29 colon 11.9% | SNB-75 CNS 88.9% | SNB-19 CNS 94.2% | U251 CNS 20.6% | SK-MEL-5 melanoma 91.6% | UACC-62 melanoma 99.1% | SK-MEL-28 melanoma 99.2%
active: HCT-15 colon -4.03% | PC-3 prostate -42.3%

Cc1ccc2c(c1)c(-c1nc(-c3c[nH]c4ncccc34)cs1)cn2C
inactive: HCT-15 colon 86.5% | HT29 colon 69% | SNB-75 CNS 91.2% | SNB-19 CNS 107% | U251 CNS 98.6% | PC-3 prostate 85.7% | SK-MEL-5 melanoma 98.8% | UACC-62 melanoma 94.5% | SK-MEL-28 melanoma 109%

C[C@@H](Oc1ccc(C(=O)NS(=O)(=O)C(C)(C)C)cc1C(F)(F)F)c1ccc(Oc2ccccc2)cn1
inactive: HCT-15 colon 23.8% | HT29 colon 34.6% | SNB-19 CNS 20% | U251 CNS 25.6% | PC-3 prostate 47.5% | SK-MEL-5 melanoma 23.2% | UACC-62 melanoma 18% | SK-MEL-28 melanoma 47.1%
active: SNB-75 CNS -9.43%

c1ccc2c(-c3nc(-c4c[nH]c5ncccc45)cs3)c[nH]c2c1
inactive: HCT-15 colon 84.9% | HT29 colon 79.2% | SNB-75 CNS 88.4% | SNB-19 CNS 97.8% | U251 CNS 104% | PC-3 prostate 84.2% | SK-MEL-5 melanoma 106% | UACC-62 melanoma 96.9% | SK-MEL-28 melanoma 112%

Cc1csc(-c2ccc3c(c2)COC3(CCCN(C)C)c2ccc(F)cc2)c1 (stereo not given)
inactive: HCT-15 colon 14.4% | SNB-75 CNS 32% | SNB-19 CNS 74.8% | PC-3 prostate 28% | SK-MEL-5 melanoma 73.6% | SK-MEL-28 melanoma 37.5%
active: HT29 colon -39.6% | U251 CNS -45.1% | UACC-62 melanoma -73.6%

Nc1c2c(nc3ccc(Cl)cc13)CC(c1ccccc1)CC2=O (stereo not given)
inactive: HCT-15 colon 16.7% | HT29 colon 13.1% | SNB-75 CNS 23.4% | SNB-19 CNS 37% | U251 CNS 40.9% | PC-3 prostate 54.8% | SK-MEL-5 melanoma 30.6% | UACC-62 melanoma 23.7% | SK-MEL-28 melanoma 51.5%

Oc1cccc2oc(=S)[nH]c12
inactive: HCT-15 colon 102% | HT29 colon 113% | SNB-75 CNS 86.4% | SNB-19 CNS 106% | U251 CNS 109% | PC-3 prostate 111% | SK-MEL-5 melanoma 105% | UACC-62 melanoma 101% | SK-MEL-28 melanoma 104%
